The antibiotic and cytotoxicity screens of Wong et al. (2023)
About 3,300 (8.5%) of roughly 39,000 compounds were called active. Shown is part of a subset that was picked to be rich in actives.

What follows are molecules tested on HepG2 (assay: cytotoxicity call (relative viability < 0.9)). Conditions: 10 µM.
`COc1ccc(C(=O)Nc2ccc(CN3C(=O)[C@@]4(O[C@@H](CC(=O)N(CCO)Cc5ccccc5)[C@H]([Si](C)(C)c5ccc(OC)cc5)[C@H]4C)c4ccccc43)cc2)cc1` was tested, and the cytotoxicity call was “inactive”. With `COc1ccc(CN(C)C[C@@H]2OCCCC[C@H](C)Oc3ccc(NC(=O)Nc4ccc(C(F)(F)F)cc4)cc3C(=O)N([C@@H](C)CO)C[C@@H]2C)cc1` the cytotoxicity call was “active”. `C[C@H](CO)N1C[C@H](C)[C@@H](CN(C)S(=O)(=O)c2ccccc2)Oc2c(NS(=O)(=O)c3ccc(F)cc3)cccc2C1=O` was tested, and the cytotoxicity call was “inactive”. With `C[C@@H]1CN([C@H](C)CO)C(=O)c2cc(NC(=O)Nc3ccc(C(F)(F)F)cc3)ccc2O[C@@H]1CN(C)CC1CCCCC1` the cytotoxicity call was “active”. `C[C@@H]1CN([C@H](C)CO)C(=O)c2cccc(NC(=O)Nc3ccc4c(c3)OCO4)c2O[C@H]1CN(C)Cc1ccc(Oc2ccccc2)cc1` was tested, and the cytotoxicity call was “active”. With `O=C(C[C@@H]1CC[C@H]2[C@@H](COC[C@@H](O)CN2S(=O)(=O)c2cccc(Cl)c2)O1)NCc1ccc2c(c1)OCO2` the cytotoxicity call was “inactive”. In the case of `C[C@@H]1CN([C@@H](C)CO)C(=O)Cc2cc(NC(=O)Nc3ccc(F)cc3)ccc2O[C@@H]1CN(C)Cc1ccc(C(F)(F)F)cc1`, the cytotoxicity call is reported as “active”. `C[C@H](CO)N1C[C@H](C)[C@H](CN(C)S(=O)(=O)c2cccs2)Oc2c(NC(=O)c3ccncc3)cccc2C1=O` was tested, and the cytotoxicity call was “inactive”. `COCC#Cc1cnc2c(c1)C(=O)N([C@H](C)CO)C[C@@H](C)[C@@H](CN(C)S(=O)(=O)c1cn(C)cn1)O2` was tested, and the cytotoxicity call was “inactive”. `COc1ccc(S(=O)(=O)N(C)C[C@H]2Oc3ccc(NC(=O)Cc4ccccc4)cc3CC(=O)N([C@@H](C)CO)C[C@@H]2C)cc1` was tested, and the cytotoxicity call was “inactive”. For `C[C@@H]1CCCCO[C@H](CN(C)C(=O)Cc2ccccc2)[C@H](C)CN([C@@H](C)CO)C(=O)c2cc(NC(=O)NC3CCCCC3)ccc2O1`, the cytotoxicity call was “inactive”. In the case of `C[C@@H]1CCCCO[C@@H](CN(C)C(=O)CCC(F)(F)F)[C@@H](C)CN([C@H](C)CO)C(=O)c2cc(NC(=O)Nc3ccccc3)ccc2O1`, the cytotoxicity call is reported as “inactive”. In the case of `O=C(N[C@@H](c1ccc(-c2ccccc2)cc1)c1cnccn1)C1CCN(Cc2ccc(Oc3ccccc3)cc2)CC1`, the cytotoxicity call is reported as “active”. With `O=C(C[C@@H]1C=C[C@H](NS(=O)(=O)c2ccccc2)[C@H](CO)O1)NCc1ccncn1` the cytotoxicity call was “inactive”. In the case of `C[C@H]1CN([C@@H](C)CO)C(=O)Cc2cc(NC(=O)Nc3cccc4ccccc34)ccc2O[C@@H]1CN(C)Cc1ccccc1`, the cytotoxicity call is reported as “inactive”. `CN1CCN([C@H](CNC(=O)C(=O)NCCN2CCOCC2)c2ccc(N(C)C)cc2)CC1` was tested, and the cytotoxicity call was “inactive”. `Cc1ccc(S(=O)(=O)N(C)C[C@@H]2Oc3c(NS(=O)(=O)c4ccccc4)cccc3C(=O)N([C@H](C)CO)C[C@@H]2C)cc1` was tested, and the cytotoxicity call was “inactive”. With `Cn1nc(CN2CCCC2=O)c2c1CNC2` the cytotoxicity call was “inactive”. For `CO[C@H]1CN(C)C(=O)c2ccc(NS(=O)(=O)c3cn(C)cn3)cc2OC[C@H](C)N(CC2CC2)C[C@@H]1C`, the cytotoxicity call was “inactive”. `C[C@@H]1CCCCO[C@H](CN(C)C(=O)Nc2ccccc2)[C@@H](C)CN([C@@H](C)CO)C(=O)c2cc(NS(=O)(=O)c3cccs3)ccc2O1` was tested, and the cytotoxicity call was “active”. In the case of `Cc1noc(C)c1S(=O)(=O)Nc1ccc2c(c1)C(=O)N([C@@H](C)CO)C[C@@H](C)[C@H](CN(C)C(=O)Nc1ccccc1)OCCCC[C@@H](C)O2`, the cytotoxicity call is reported as “inactive”. For `C[C@@H]1CCCCO[C@H](CN(C)Cc2ccc(C(=O)O)cc2)[C@H](C)CN([C@@H](C)CO)C(=O)c2cc(NS(=O)(=O)c3ccc(Cl)cc3)ccc2O1`, the cytotoxicity call was “inactive”. For `COc1ccc(NC(=O)Nc2ccc3c(c2)C(=O)N([C@@H](C)CO)C[C@H](C)[C@H](CN(C)C(=O)C2CCCCC2)OCCCC[C@H](C)O3)cc1`, the cytotoxicity call was “active”. `COc1ccc(C#Cc2ccc3c(c2)O[C@@H](CN(C)C(=O)c2ccccn2)[C@@H](C)CN([C@@H](C)CO)S3(=O)=O)cc1` was tested, and the cytotoxicity call was “inactive”. For `COc1ccc(COC[C@]23N=C4Sc5ccc([N+](=O)[O-])cc5C(=O)N4[C@H](c4ccccc4O2)[C@H]3CO[Si](C)(C)C(C)(C)C)cc1`, the cytotoxicity call was “inactive”. In the case of `CNC(=O)C[C@@H]1CC[C@H]2[C@@H](COc3ccc(NC(=O)c4ccc(C(F)(F)F)cc4)cc3C(=O)N2C)O1`, the cytotoxicity call is reported as “inactive”. In the case of `C[N+]1(C)C[C@@H](O)C[C@H]1C(=O)O`, the cytotoxicity call is reported as “inactive”. For `COc1ccc(CN(C)C[C@H]2OCCCC[C@H](C)Oc3ccc(NC(=O)Nc4ccc5c(c4)OCO5)cc3C(=O)N([C@@H](C)CO)C[C@H]2C)cc1`, the cytotoxicity call was “active”. With `COc1ccc(S(=O)(=O)Nc2cccc3c2O[C@H](CN(C)C(=O)Nc2c(C)noc2C)[C@@H](C)CN([C@H](C)CO)C3=O)cc1` the cytotoxicity call was “active”. `C[C@H]1CCCCO[C@@H](CN(C)C(=O)Nc2ccc(C(F)(F)F)cc2)[C@@H](C)CN([C@@H](C)CO)C(=O)c2cc(NC(=O)c3ccncc3)ccc2O1` was tested, and the cytotoxicity call was “inactive”. In the case of `CCOC(=O)c1ccc(NC(=S)N[C@@H](NC(=O)c2ccc(Br)cc2)C(Cl)(Cl)Cl)cc1`, the cytotoxicity call is reported as “inactive”. For `C[C@H]1CN([C@@H](C)CO)C(=O)c2cc(NS(=O)(=O)c3ccc(F)cc3)ccc2O[C@@H]1CN(C)S(=O)(=O)c1cn(C)cn1`, the cytotoxicity call was “inactive”. In the case of `COC(=O)Nc1nc2cc(C(=O)c3ccc(F)cc3)ccc2[nH]1`, the cytotoxicity call is reported as “active”. With `O=C(CCCCC(=O)N/N=C/[C@H](O)[C@@H](O)[C@H](O)CO)NO` the cytotoxicity call was “inactive”. With `COc1ccc2c3c(n(c2c1)C)[C@H](CO)N(CC1CCCC1)C[C@]13CCN(CC1)C(=O)Nc1ccccc1` the cytotoxicity call was “inactive”. In the case of `C[C@H]1CCCCO[C@H](CN(C)S(=O)(=O)c2ccc(Cl)cc2)[C@@H](C)CN([C@@H](C)CO)C(=O)c2cc(NC(=O)Nc3ccc(F)cc3)ccc2O1`, the cytotoxicity call is reported as “inactive”. With `C[C@@H]1CN([C@@H](C)CO)C(=O)CCCn2cc(nn2)CO[C@@H]1CN(C)S(=O)(=O)c1ccc(C#N)cc1` the cytotoxicity call was “inactive”. In the case of `C[C@@H]1CCCCO[C@H](CN(C)C(=O)Nc2ccc(F)cc2)[C@@H](C)CN([C@H](C)CO)C(=O)c2cc(NC(=O)Nc3ccccc3)ccc2O1`, the cytotoxicity call is reported as “inactive”.
